Assay outcomes from PubChem.
Compounds with a hit are over-represented: about 6% of the library has one in this group of screens.
D3 antag: blocks the human D3 dopamine receptor; AID 652054; 2.5% of 360,000 active; P35462; max response, negative = inhibition, %; D3R cells, DiscoveRx beta-arrestin luminescence, antagonist mode; active compounds read low; in the data active = max response below about -50%; inconclusive = no clear call, values can overlap the other calls; also: % is scaled to controls: 0 for no effect and ±100 for the full control effect
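Cells expressing the human receptor were seeded at 1500 cells/well, incubated overnight at 37 degrees C in 5% CO2, then exposed to library compounds with dopamine controls for 90 minutes at 37 degrees C before luminescent detection.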
D1 antagonist: blocks dopamine activation of the human D1 receptor; activity change, negative = inhibition, % at 10 µM; P21728; 3.2% of 360,000 active; HEK293 TREx D1 cells, calcium flux, dopamine EC80; active compounds read low; in the data active = activity change below about -30%; also: % is scaled to controls: 0 for no effect and ±100 for the full control effect
Target sequence (P21728 whole entry, looked up): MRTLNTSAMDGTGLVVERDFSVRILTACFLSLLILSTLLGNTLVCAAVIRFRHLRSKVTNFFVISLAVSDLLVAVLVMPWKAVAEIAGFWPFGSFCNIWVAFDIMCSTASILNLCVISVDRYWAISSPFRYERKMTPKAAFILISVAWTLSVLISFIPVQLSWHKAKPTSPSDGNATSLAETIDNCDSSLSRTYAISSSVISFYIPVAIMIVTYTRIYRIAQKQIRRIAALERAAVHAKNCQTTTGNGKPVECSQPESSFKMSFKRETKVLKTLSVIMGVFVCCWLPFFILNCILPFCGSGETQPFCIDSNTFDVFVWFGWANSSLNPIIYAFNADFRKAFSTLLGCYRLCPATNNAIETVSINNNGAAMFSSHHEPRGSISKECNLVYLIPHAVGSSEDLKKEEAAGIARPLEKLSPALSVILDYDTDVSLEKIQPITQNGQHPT
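Inducible Hek293 Trex D1 cells (tetracycline, overnight, 30 C). Calcium dye 30–90 min RT. Antagonist mode: EC80 dopamine added after 180 s compound read.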
D1 agonist: activates the human D1 dopamine receptor | activation, % at 2 µM | HEK293 T-REx D1 cells, calcium flux, agonist mode | P21728 | 1% of 360,000 active; in the data active = activation above about 30%; also: 0% is about no effect
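Inducible HEK293 T-REx D1 cells, force-coupled to calcium signalling, were plated at 4000 cells/well with tetracycline and held overnight at 30 C. After no-wash calcium dye loading, compound-evoked calcium rise over 180 s flagged agonists.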
DRD3 agonist: D3 dopamine receptor (human) agonism; AID 652048; D3R DiscoveRx beta-arrestin cells, luminescence, 90 min; max activation, %; P35462; 0.58% of 410,000 active; in the data active = max activation above about 30%; also: 0% is about no effect
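Agonist mode: compounds and dopamine controls were applied to plated cells for 90 min at 37 degrees C after an overnight attachment at 1500 cells/well. Luminescent read-out followed 30 - 60 minutes at room temperature with DiscoveRx detection reagent.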
D1 potentiator: potentiators of human D1 dopamine receptor; 0.036% of 360,000 active; P21728; potentiation, % at 10 µM; HEK293 TREx D1 cells, calcium flux, dopamine EC20 potentiation; AID 504651; in the data active = potentiation above about 30%; also: 0% is about no effect
* = called active by the depositor; ? = inconclusive; / = no result given; ! = not active in a repeat.

SMILES | D3 antag | D1 antagonist | D1 agonist | DRD3 agonist | D1 potentiator
CCCC(=O)N1CCN(c2ccc(NC(=O)c3cc4ccccc4o3)cc2Cl)CC1 | -3.6 | -46.9* | 10.8 | 34.9* | -8.8
CCOC(=O)C1(C)CCCN1C(=O)c1snnc1C (centres undefined) | -51.1* | / | / | -5.1 | /
CC1CCN(C(C(=O)Nc2ccc3c(c2)OCO3)c2ccccc2)CC1 (centres undefined) | 0.4 | -41.7* | 1.5 | 0.3 | -9.4
CC(=O)c1cccc(Nc2cc(C)nc3c(C)cccc23)c1 | -25.6 | -65.8* | 0.0 | -13.9 | -4.6
Cc1ccc(CN2CCc3nc(SCC(=O)Nc4cccc(C)c4C)[nH]c(=O)c3C2)cc1 | / | -8.7 | 2.3 | -8.7 | -2.5
COc1ccc(OCC2c3cc(OC)c(OC)cc3CCN2C(=O)COc2ccc(Cl)cc2Cl)cc1 (centres undefined) | / | 7.5 | 7.3 | 6.6 | -2.0
Cc1cc(OCCN2CCOCC2)ccc1[N+](=O)[O-] | -10.0 | -12.6 | 2.9 | -4.6 | -1.1
N#CC1=C(Nc2ccccc2)SC=C(c2ccc(Cl)c(Cl)c2)N=C1N1CCOCC1 | -10.4 | -59.7* | 1.5 | -0.5 | 3.8
CCCCCCCCCCCCCCCC[N+](C)(C)Cc1ccccc1 | / | / | / | -10.6 | /
CCN(CC)S(=O)(=O)c1cccc(NC(=O)COC(=O)c2n[nH]c(=O)c3ccccc23)c1 | 12.3 | -31.6* | 4.5 | 11.7 | -5.1
CC(C)(C)OC(=O)NCC(=O)NNC(=O)c1nc2ccccc2[nH]1 | / | 1.7 | 0.4 | / | -3.7
CC(C)c1ccc(Nc2nc3ccc(C(=O)c4ccccc4)cc3n3cnnc23)cc1 | / | -6.2 | 0.0 | -9.3 | 0.9
Nc1cc(C(F)(F)F)ccc1S(=O)(=O)Nc1cccc2c1NCCC2 | / | 0.9 | 11.1 | / | -0.2
O=S(=O)(c1cc(Br)c(Br)s1)N1CCN(c2ccccc2)CC1 | / | 4.1 | -0.6 | -5.2 | -6.3
O=c1c2ccccc2sn1-c1ccccc1F | ? | / | / | -14.3 | /
Cc1cc(/C=C2\SC(=O)N(C)C2=O)c(C)n1-c1ccc(O)cc1 | -0.4 | -2.8 | 7.7 | 0.3 | -4.2
CC(C)N=C(N)/N=C(\N)Nc1ccc(Cl)cc1 | / | / | / | 2.6 | /
Cc1cccc(/C=N/N(CCO)C2=NS(=O)(=O)c3ccccc32)c1 | 21.2 | -33.9* | 2.3 | -7.7 | -5.7
C/C=C(\C)CN1CCN(c2cccc(C)c2C)CC1 | -88.4* | -9.4 | 7.7 | -27.5 | -11.7
C(#CCN1CCC(Cc2ccccc2)CC1)COCCOCc1ccccc1 | -1.6 | -35.5* | 4.0 | -3.6 | -5.5
CCCc1nc2ccccc2c(C(=O)OCC(=O)Nc2cccc(S(=O)(=O)N3CCOCC3)c2)c1CC | 15.7 | -33.6* | 8.2 | 1.2 | -7.2
Cc1cc(=O)n2[nH]c(NCc3ccc(F)cc3)nc2n1 | / | 12.9 | 1.6 | -0.3 | 0.4
O=S(=O)(c1cccc(Cl)c1)n1c(/C=C/c2ccccc2Cl)nc2ccccc21 | / | -33.2* | -2.1 | 1.4 | -3.0
O=S(=O)(c1ccc(Br)cc1)c1nnn2c1nc(Nc1cccc(C(F)(F)F)c1)c1sccc12 | / | -6.1 | 0.5 | -8.3 | -4.2
Cc1cc(OCC(O)CN2CCCC2)cc(C)c1Cl (centres undefined) | -24.6 | -12.3 | 14.2 | -4.9 | -1.0
CC1CCC(C(C)C)C(OC(=O)Cn2c(-c3ccc(Br)cc3)[n+](C)c3ccccc32)C1 (centres undefined) | -66.6*! | -2.9 | -3.7 | -7.9 | -1.9
COCCN(C(=O)COC(=O)c1cccnc1Cl)c1c(N)n(Cc2ccccc2)c(=O)[nH]c1=O | -10.0 | 14.0 | 1.2 | -3.1 | -4.9
CN(C)c1ccc(CNC(=O)CN(C)S(=O)(=O)c2cccc3cccnc23)cc1 | 17.9 | -66.0* | 0.0 | 4.9 | /
COC(=O)[C@@H]1C[C@H]2CC[C@H](O)C[C@H]2N1Cc1ccc(C(C)(C)C)cc1 | 0.0 | -34.4* | 1.9 | -1.5 | -8.1
